The values below come from PubChem BioAssay (Tox21).

“And” between values parts separate entries of the source, which are not always exact repeats. Identical values can stand only once. Records with an inconclusive call do not appear. Some compounds were tested as several samples or in several runs, with calls that do not always agree. The source made the active and inactive calls. Unless noted, calls follow the shape of the full dose curve.

Experiment [1] is described as follows: qHTS assay to identify small molecule antagonists of the vitamin D receptor (VDR) signaling pathway - cell viability counter screen (AID 743225; active = well fitted curve in the direction sought with a large enough effect in the repeat runs; an effect the other way counts as inactive or inconclusive; also: nearly all actives have a fitted effect of over 50% in size; also: potency is read from the fitted curve at half-maximal effect). In a few lines:
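VDR-bla HEK 293T cells, 4 h pre-incubation at 37C, then compound plus 1-alpha,25-dihydroxyvitamin D3 (3 nM final) for 16 h. After the beta-lactamase FRET read, CellTiter-Glo was added to the same wells; luminescence after 30 min at room temperature.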
(Quantitative high-throughput screening tests each substance at several concentrations.)

Experiment [2] in a line: qHTS assay to identify small molecule agonists of the NFkB signaling pathway - cell viability counter screen (AID 1159515). Also: nearly all actives have a fitted effect of over 55% in size. Also: potency is read from the fitted curve at half-maximal effect. An outline of the steps: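 5 hr compound treatment of NFkB-bla ME-180 cells (2,000/well, seeded overnight beforehand), followed by reporter substrate for 1.5 hr. CellTiter-Glo added afterward; luminescence after 30 min RT.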
Experiment [3] in a line: qHTS assay to identify small molecule agonists of the endoplasmic reticulum stress response signaling pathway (AID 1159516; active = well fitted activation curve with a large enough effect in the signal ratio in the repeat runs, not every such curve was filed as active; the % refers to the signal ratio). In a few lines:
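Reporter HeLa cells (ESRE-beta-lactamase) underwent 5 hr compound incubation at 37 C and 5% CO2 in quantitative HTS format. Detection followed 2 hr of FRET substrate loading at room temperature.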

Experiment [4] in a line: qHTS assay to identify small molecule agonists of the endoplasmic reticulum stress response signaling pathway - cell viability counter screen (AID 1159517). Also: nearly all actives have a fitted effect of over 50% in size. Also: potency is read from the fitted curve at half-maximal effect. In a few lines:
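ESRE-bla HeLa cells, 1,500 per well, seeded overnight then treated with compounds for 5 hr at 37 C. After the beta-lactamase read, viability in the same wells is measured by CellTiter-Glo luminescence after 30 min at room temperature.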

Experiment [5] in a line: qHTS assay to identify small molecule antagonists of the retinoid-related orphan receptor gamma (ROR-gamma) signaling pathway - cell viability counter screen (AID 1159520; active = well fitted curve in the direction sought with a large enough effect in the repeat runs; an effect the other way counts as inactive or inconclusive; also: nearly all actives have a fitted effect of over 50% in size; also: potency is read from the fitted curve at half-maximal effect). In a few lines:
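Tet-on ROR gamma CHO cells were given compounds for 2 hr, then doxycycline hyclate at 1 uM final, and incubated 16 hr at 37 C. Viability was measured as ATP content by CellTiter-Glo luminescence.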

The target in experiment [6] is Nuclear receptor ROR-gamma (Homo sapiens) (UniProt P51449). As to the kind of experiment: qHTS assay to identify small molecule antagonists of the retinoid-related orphan receptor gamma (ROR-gamma) signaling pathway (AID 1159521; active = well fitted curve in the direction sought with a large enough effect in the repeat runs; an effect the other way counts as inactive or inconclusive; also: nearly all actives have a fitted effect of over 50% in size; also: potency is read from the fitted curve at half-maximal effect). In a few lines: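 Tet-on RORγ CHO cells carrying a ROR response element–luciferase reporter were pretreated with compounds for 2 h, then induced with 1 uM (final) doxycycline hyclate for 16 h at 37 C. Antagonism was read as decreased ONE-Glo luminescence.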

Experiment [7] is described as follows: qHTS assay to identify small molecule agonists of the AP-1 signaling pathway (AID 1159526).
The target of experiment [8] is Retinoic acid receptor RXR-alpha (Homo sapiens) (UniProt P19793). The experiment can be described thus: qHTS assay to identify small molecule agonists of the RXR signaling pathway (AID 1159527). Also: nearly all actives have a fitted effect of over 35% in size. Also: potency is read from the fitted curve at half-maximal effect. An outline of the steps:
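GeneBLAzer RXR-alpha-UAS-bla HEK 293T cells in medium with 2% charcoal-stripped FBS, pre-incubated 5 hr at 37 C, then exposed to compounds 16 hr. Beta-lactamase reporter read by FRET substrate, 2 hr room temperature, 460/530 nm emission.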

Experiment [9] is described as follows: qHTS assay to identify small molecule agonists of the RXR signaling pathway - cell viability counter screen (AID 1159529; active = well fitted curve in the direction sought with a large enough effect in the repeat runs; an effect the other way counts as inactive or inconclusive). In a few lines:
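RXR-alpha-UAS-bla HEK 293T cells in medium with 2% charcoal-stripped FBS were preincubated 5 hr, then exposed to compounds for 16 hr at 37 C. Viability was read as CellTiter-Glo luminescence after 30 min at room temperature.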

Experiment [10] can be described thus: qHTS assay to identify small molecule agonists of the AP-1 signaling pathway - cell viability counter screen (AID 1159525). Also: nearly all actives have a fitted effect of over 55% in size. Also: potency is read from the fitted curve at half-maximal effect. An outline of the steps:
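AP-1-bla ME-180 cells in Opti-MEM with 0.5% dialyzed FBS, compound exposure 5 h at 37 C in 15-point titration. Viability read in the same wells as ATP content by CellTiter-Glo luminescence, normalised to tetra-n-octylammonium bromide and DMSO controls.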

Retinoic acid receptor RXR-alpha (Homo sapiens), sequence (P19793 whole entry, looked up): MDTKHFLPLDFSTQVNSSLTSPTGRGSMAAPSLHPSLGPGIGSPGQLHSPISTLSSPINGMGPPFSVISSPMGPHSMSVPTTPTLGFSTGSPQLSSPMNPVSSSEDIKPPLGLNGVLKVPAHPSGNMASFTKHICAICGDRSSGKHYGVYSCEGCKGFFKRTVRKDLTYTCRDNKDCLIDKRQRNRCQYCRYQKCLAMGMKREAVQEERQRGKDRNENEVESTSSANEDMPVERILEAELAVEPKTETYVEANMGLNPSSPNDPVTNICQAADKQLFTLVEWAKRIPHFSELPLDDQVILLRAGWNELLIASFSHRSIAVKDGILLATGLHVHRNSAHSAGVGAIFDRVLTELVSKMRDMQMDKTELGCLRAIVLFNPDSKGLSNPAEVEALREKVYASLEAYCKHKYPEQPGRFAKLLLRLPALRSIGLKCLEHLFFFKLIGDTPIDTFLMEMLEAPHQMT

On to `CC(C)(C)NCC(O)COc1ccccc1OCC1CCCO1` (centres undefined), for which the Potency result in [1], in experiment [2], in [4], in experiment [5], in experiment [6] and in [7] was “inactive” in each case. Besides, the Potency result in [8] and in experiment [9] was “inactive” throughout. Moreover, the result in [3] was inactive.
As to `C=C(C)C1CC=C(C)C(OC(C)=O)C1` (centres undefined), the Potency result in experiment [1], in [2], in experiment [4], in experiment [5], in experiment [6] and in experiment [10] was “inactive” throughout. For the same molecule, the Potency result in [7] and in [8] was “inactive” throughout. In [3], the outcome was inactive.
Turning to `CCc1cc(C(C)(C)C)c(O)c(C(C)(C)C)c1`, the Potency entry in experiment [1], in [2], in [4], in [5], in experiment [6] and in experiment [10] was “inactive” throughout. Besides, in [7], the Potency entry is “inactive”. Moreover, in [3], the molecule was classed as inactive.
As for `O=C(Oc1ccccc1)c1ccccc1O`, the Potency entry in experiment [1], in experiment [2], in [4], in [5], in [6] and in experiment [10] was “inactive” in each case. Besides, the Potency result in experiment [7] and in [8] was “inactive” in each case. The molecule was called inactive in experiment [3].
On to `CC1=C(C=O)C(C)(C)CC=C1`, for which the Potency result in [1], in experiment [2], in [4], in [5], in experiment [6] and in [10] was “inactive” throughout. In addition, the Potency entry in [7] and in experiment [8] was “inactive” in each case. In experiment [3], the call was inactive.
For the molecule `O=C(O)c1cn(-c2ccc(F)cc2)c2cc(N3CCNCC3)c(F)cc2c1=O`, the Potency entry in experiment [1], in experiment [2], in [4], in experiment [5], in experiment [6] and in experiment [7] was “inactive” throughout. Besides, in experiment [8], the Potency result was “inactive”. For the same molecule, the result in [3] was inactive.
On to `c1ccc2c(c1)CCCC2C1=NCCN1` (centres undefined), for which the Potency entry in [1], in experiment [2], in experiment [4], in experiment [5], in experiment [6] and in experiment [7] was “inactive” throughout. For the same molecule, the Potency entry in experiment [8] and in experiment [9] was “inactive” in each case. The outcome in experiment [3] was inactive.
Regarding `CCC(=O)/C=C/C1C(C)=CCCC1(C)C` (centres undefined), the Potency entry in [1], in experiment [2], in [4], in experiment [5], in experiment [6] and in experiment [7] was “inactive” throughout. The Potency entry in [8] and in [9] was “inactive” each time. Further, in [3], the call was inactive.
Consider `CC(=O)CC(C)=O`, for which the Potency entry in experiment [2], in [4], in [5], in experiment [6], in experiment [7] and in [8] was “inactive” each time. In addition, in [9], the Potency result is “inactive”. Further, the molecule was called inactive in experiment [3].
On to `CC(=O)O[C@]1(C(C)=O)CC[C@H]2[C@@H]3C[C@H](C)C4=CC(=O)CC[C@]4(C)[C@H]3CC[C@@]21C`, for which the Potency entry in experiment [1], in experiment [2], in experiment [4], in experiment [5], in experiment [10] and in experiment [9] was “inactive” in each case. In addition, the molecule was classed as inactive in experiment [3]. In addition, the Potency in experiment [6] is 26.6 µM (active).
Turning to `CC(=O)OCCOCCOCCOC(C)=O`, the Potency entry in [1], in experiment [2], in [4], in [5], in experiment [6] and in experiment [10] was “inactive” in each case. Besides, in experiment [7], the Potency entry was “inactive”. In experiment [3], the molecule was called inactive. Moreover, in experiment [8], the Potency entry was “inactive and 12.3 µM (active)”.
With `CCC(C)(C)C(=O)O[C@H]1C[C@@H](C)C=C2C=C[C@H](C)[C@H](CC[C@@H]3C[C@@H](O)CC(=O)O3)[C@H]21`, the Potency result in experiment [1], in experiment [2], in experiment [4] and in [7] was “inactive” throughout. The molecule was classed as inactive in experiment [3]. Besides, the Potency in experiment [5] was 9.44 µM (active); in [6], 3.86 µM (active) and 841 nM (active).
Consider `CC[C@@H](N)CO`, for which the Potency result in experiment [2], in [4], in experiment [5], in experiment [6], in [7] and in experiment [8] was “inactive” each time. Besides, the call in [3] was inactive.
As to `COc1ccc(CCN2CCC(Nc3nc4ccccc4n3Cc3ccc(F)cc3)CC2)cc1`, the Potency in experiment [1] was 6.3 µM (active) and 23.9 µM (active); in experiment [2], 17.8 µM (active); in experiment [4], 31.6 µM (active); in experiment [5], 17.6 µM (active) and 26.6 µM (active); in experiment [6] it was 9.9 µM (active) and 11.9 µM (active); in experiment [10], 35.4 µM (active) and inactive. For the same molecule, the outcome in experiment [3] was inactive. Further, the Potency entry in experiment [7] was “inactive”.
As to `CCCOC(=O)c1cc(O)c(O)c(O)c1`, the Potency entry in [1], in experiment [2], in experiment [4], in experiment [5], in [10] and in experiment [7] was “inactive” in each case. Also, the Potency entry in experiment [9] was “inactive”. For the same molecule, in [3], the result was inactive. In [6], the Potency was 27.2 µM (active).
As to `CC(C)(C)c1cc(C(C)(C)C)c(O)c(C(C)(C)C)c1`, the Potency result in [1], in experiment [2], in experiment [4], in experiment [5], in experiment [6] and in experiment [7] was “inactive” each time. Moreover, the molecule was classed as inactive in [3]. In experiment [10], the Potency result is “inactive and 49 µM (active)”.
